Screening results (PubChem)
PMP22 txn prim = PMP22 gene transcription modulation | S16 Pmp22-F2sN Schwann cells, FLuc/NLuc coincidence luminescence, 24 h | Potency, µM (top dose mostly 57.5 µM), for inactives: at the highest dose activity change, negative = inhibition, hits mostly inhibitors | 43,000 tested, 2% active; active = clear falling dose curves in both reporters; inconclusive = both reporters move, but less clearly or upward; inactive = either reporter flat; the % is the NLuc reporter signal; also: potency is read from the fitted curve at half-maximal effect; % is scaled to controls: 0 for no effect and ±100 for the full control effect
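Schwann cells carrying the coincidence reporter were exposed to library compounds for 24 h at 37C, then lysed and read for FLuc and, after quenching, NLuc luminescence on a CCD imager.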
HTT-AS act = HTT-AS promoter activation | HEK293 HTT-AS promoter firefly luciferase reporter, 24 h; response scale: percent change from vehicle, -100% = no light | Potency, µM (doses to about 57.5 µM), for the others: top-dose activity change, positive = activation, most hits filed as activators | 48,000 tested, 0.24% active | AID 1508624; also: potency is read from the fitted curve at half-maximal effect; nearly all actives have a fitted effect of over 55% in size
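HEK293 cells carrying firefly luciferase reporters were seeded at 2,500 per well in Opti-MEM and cultured for 24 h. They were then treated with compounds at up to 57.5 uM final for 24 h at 37 degrees C before Dual-Glo luminescence readout.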
SKOV3 invasion = ovarian cancer metastasis inhibition, 3D TME model; 46,000 tested, 0.1% active; SKOV3ip1-GFP adhesion/invasion on 3D omental model, fluorescence; Potency, µM (top dose mostly 45.8 µM), inactives show top-dose activity change, negative = inhibition, usual class: inhibitors;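 also: potency is read from the fitted curve at half-maximal effect; plate controls were DMSO wells for no effect and tomatine positive control wells for full effect; nearly all actives have a fitted effect of over 65% in size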
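A 3D layer of primary human omental fibroblasts, mesothelial cells, fibronectin and collagen I, grown 48 hr, received SKOV3ip1-GFP cells in serum-free medium plus compounds at 0.36-46 umol/L. After 2 hr RT and 16 hr 37 C, fixed adherent GFP cells were counted; normalized to DMSO and tomatine.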
HTT prom inh = inhibitors of huntingtin promoter activity; AID 1508623; Potency, µM (titrated, usually from 57.5 µM), without a hit: top-dose activity change, negative = inhibition, usual class: inhibitors; 48,000 tested, 0.93% active; HEK293 HTT promoter firefly luciferase reporter, 24 h; also: potency is read from the fitted curve at half-maximal effect; nearly all actives have a fitted effect of over 50% in size
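HEK293 luciferase promoter-reporter cells (2,500/well) plated 24 h, then compounds added at up to 57.5 uM final for 24 h at 37 °C. Firefly luminescence by Dual-Glo, normalized to vehicle (0%) and zero RLU (-100%).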
pS6 MEF inh = reduces mTORC1 signaling in Tsc2 and p53 null MEF cells; Tsc2-/- p53-/- MEF, phospho-rpS6 immunofluorescence/PI, 24 h; Potency, µM (series often up to 38.3 µM), for the others: top-dose activity change, negative = inhibition, usual class: inhibitors; 44,000 tested, 0.78% active;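 also: potency is read from the fitted curve at half-maximal effect; plate controls were DMSO for no effect and rapamycin for full effect; nearly all actives have a fitted effect of over 50% in size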
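Plate MEFs (Tsc2-/-, p53-/-, empty vector) in DMEM/10% FBS; after 24 h add compound, incubate 24 h at 37 degree Celsius; fix in PFA/TX-100, block, stain phospho-rpS6 and 10 uM PI; scan at 488 nm; report % positive cells.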
S16 viability = cytotoxicity in S16 Pmp22-F2sN Schwann cells; Potency, µM (titrated, usually from 57.5 µM), for inactives: at the highest dose activity change, negative = cytotoxicity, hits mostly cytotoxic; S16 Pmp22-F2sN Schwann cells viability, CellTiter-Glo, 24 h; 43,000 tested, 0.48% active; AID 1508642; also: potency is read from the fitted curve at half-maximal effect; % is scaled to controls: 0 for no effect and ±100 for the full control effect; nearly all actives have a fitted effect of over 65% in size
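Rat S16 Schwann reporter line, 24 h treatment with library compounds delivered at 23 nL per well. Cell viability by CellTiter-Glo luminescence.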
NLuc sat counter = NanoLuc enzyme inhibition artifact for PMP22 screen. shares compounds with PMP22 txn prim. Potency, µM (highest dose often 57.5 µM), inactives show at the top dose activity change, negative = inhibition, most hits filed as inhibitors. AID 1508638. 690 tested, 4% active. Secreted NLuc enzyme (filtered S16 cell medium), Nano-Glo luminescence; also: potency is read from the fitted curve at half-maximal effect; % is scaled to controls: 0 for no effect and ±100 for the full control effect
NLuc Km ctr = NanoLuc inhibition at Km substrate, PMP22 artifact check; 690 tested, 5% active; shares compounds with PMP22 txn prim; Potency, µM (doses to about 57.5 µM), without a hit: at the top dose activity change, negative = inhibition, hits mostly inhibitors; AID 1508639; secreted NLuc enzyme, coelenterazine luminescence, Km conditions; also: potency is read from the fitted curve at half-maximal effect; % is scaled to controls: 0 for no effect and ±100 for the full control effect
FLuc counter = inhibits firefly luciferase, PMP22 counter-screen | shares compounds with PMP22 txn prim | 690 tested, under 10 active | purified P. pyralis FLuc, luminescence, 10 min | AID 1508640 | Potency, µM (series often up to 57.5 µM), for inactives: at the highest dose activity, negative = inhibition, most hits filed as inhibitors; also: % of control where 0% means no effect
Target sequence (P08659 whole entry, looked up): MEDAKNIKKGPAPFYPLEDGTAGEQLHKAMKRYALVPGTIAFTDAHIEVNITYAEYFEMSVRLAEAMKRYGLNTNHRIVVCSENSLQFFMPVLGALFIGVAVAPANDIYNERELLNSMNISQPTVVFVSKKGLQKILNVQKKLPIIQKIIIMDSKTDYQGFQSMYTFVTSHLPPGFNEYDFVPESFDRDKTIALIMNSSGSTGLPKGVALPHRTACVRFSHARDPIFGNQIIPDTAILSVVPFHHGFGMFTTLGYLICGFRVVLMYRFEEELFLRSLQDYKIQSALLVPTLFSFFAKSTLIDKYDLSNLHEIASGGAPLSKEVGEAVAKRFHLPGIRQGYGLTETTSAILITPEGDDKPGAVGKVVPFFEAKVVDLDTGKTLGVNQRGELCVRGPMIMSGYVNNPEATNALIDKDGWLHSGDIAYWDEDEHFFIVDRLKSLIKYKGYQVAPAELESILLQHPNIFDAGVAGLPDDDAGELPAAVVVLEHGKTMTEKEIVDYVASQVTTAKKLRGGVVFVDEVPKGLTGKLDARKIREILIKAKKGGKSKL
S16 F2sN tox cnf = confirmation of cytotoxicity in S16 Pmp22-F2sN Schwann cells (luciferase reporters placed in the Pmp22 gene) | 690 tested, 7% active | Potency, µM (highest dose often 57.5 µM), for the others: top-dose activity change, negative = viability loss, actives largely listed as cytotoxic | S16 Schwann cells viability, CellTiter-Glo ATP luminescence, 24 h | shares compounds with PMP22 txn prim; also: potency is read from the fitted curve at half-maximal effect; % is scaled to controls: 0 for no effect and ±100 for the full control effect
PMP22 txn cnf = PMP22 transcription modulation, confirmatory; shares compounds with PMP22 txn prim; AID 1508646; 690 tested, 22% active; S16 Schwann cells Pmp22-F2sN, dual luciferase, 24 h; Potency, µM (doses to about 57.5 µM), without a hit: at the top dose activity change, negative = inhibition, actives largely listed as inhibitors; active = clear falling dose curves in both reporters; inconclusive = both reporters move, but less clearly or upward; inactive = either reporter flat; the % is the FLuc reporter signal; also: potency is read from the fitted curve at half-maximal effect
PMP22 prot conf = confirmation of modulators of rat PMP22 protein expression | shares compounds with PMP22 txn prim | S16 Schwann cells Pmp22-HiBiT, luminescence, 48 h | Potency, µM (top dose mostly 27.9 µM), for the others: at the highest dose activity change, negative = inhibition, most hits filed as inhibitors | 95 tested, under 10 active | AID 1508647
Target sequence (P25094 whole entry, looked up): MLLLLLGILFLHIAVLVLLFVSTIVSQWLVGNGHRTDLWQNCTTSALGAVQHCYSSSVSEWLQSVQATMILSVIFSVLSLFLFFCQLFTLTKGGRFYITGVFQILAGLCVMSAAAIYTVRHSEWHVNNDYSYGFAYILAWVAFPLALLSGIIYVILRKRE
Numbers without * were called inactive; i = inactive; ? = inconclusive; nt = no result shown; [ ] = dose if it differs, or a comment. Only some compounds are listed: those with a hit (about 3.6% of all), similar ones and a draw of the others. Unless noted, calls follow the shape of the dose curve; as a rule, active = well fitted curve in the direction sought with a large enough effect; inconclusive = small, poorly fitted or top-dose-only effect, or another doubt; inactive = no such curve, though single readings can be large; an effect the other way counts as inactive or inconclusive.

SMILES	PMP22 txn prim	HTT-AS act	SKOV3 invasion	HTT prom inh	pS6 MEF inh	S16 viability	NLuc sat counter	NLuc Km ctr	FLuc counter	S16 F2sN tox cnf	PMP22 txn cnf	others
Cn1c(=O)c2c(-c3ccccc3Br)n(C(C)(C)C)cc2n(C)c1=O	16µM*	-31%	7%	-24%	-7%	1%	?	-16%	3%	?	-22%
CCc1ccc(NC(=O)c2ccc3c(c2)c(C)c(C)n3Cc2ccccc2)cc1	?	-24%	-3%	?	-14%	-8%	-9%	3%	?	-6%	?
CCN(CC)CCCNC(=O)CSc1c2c(nc3cc(Cl)ccc13)CCCC2	6.7µM*	-67%	?	?	?	?	-3%	-1%	3%	?	10µM*	PMP22 prot conf=66%
CCc1ccc(C(=O)Nc2cc(CN3CCN(C)CC3)cc(C(F)(F)F)c2)cc1C#Cc1cnc2ccnn2c1	nt	-30%	2%	-22%	nt	nt	nt	nt	nt	nt	nt
COc1ccc(NC(=O)C2CCN(S(=O)(=O)c3cc(-c4noc(C)n4)ccc3C)CC2)cc1	6%	-34%	2%	?	-2%	-5%	nt	nt	nt	nt	nt
CCCc1oc2ccc(NS(=O)(=O)c3ccc(OC)cc3)cc2c1C(=O)OCC	13µM*	-48%	-27%	?	4.1µM*	8%	-14%	?	-1%	4%	-52%
CCOc1ccc(-c2cc(CCCC(=O)NCCc3ccc(OCC)c(OCC)c3)no2)cc1	-11%	-80%	-10%	?	-10%	-2%	nt	nt	nt	nt	nt
C[C@@H](Cc1cc2c(c(C(N)=O)c1)N(CCCO)CC2)NCCOc1ccccc1OCC(F)(F)F	nt	-17%	-2%	-11%	nt	nt	nt	nt	nt	nt	nt
COc1ccc(-c2nnc(SCC(=O)NCc3ccccc3)nc2-c2ccc(OC)c(OC)c2)cc1OC	7.3µM*	-41%	-10%	?	-12%	1%	?	?	5%	-6%	?
CCOc1ccc(CCNc2nc3ccccc3n3c(C)nnc23)cc1OCC	?	-17%	-15%	-11%	-8%	-3%	?	?	1%	0%	?
Cc1ccc(CNc2oc(-c3ccc(COc4ccc(Cl)cc4)o3)nc2C#N)cc1	?	-51%	14%	?	?	-10%	nt	nt	nt	nt	nt
C[C@@H](O[C@H]1OCCN(Cc2n[nH]c(=O)[nH]2)[C@H]1c1ccc(F)cc1)c1cc(C(F)(F)F)cc(C(F)(F)F)c1	nt	-44%	nt	-27%	nt	nt	nt	nt	nt	nt	nt
O=C(NCc1ccc(Cl)cc1)C(=O)Nc1cccc(Br)c1	16µM*	-19%	i	-14%[11.5 µM]	-4%	-17%	-7%	0%	4%	?	?
O=C(c1cncc(Br)c1)N1CCC(N2CCCC2)CC1	nt	-1%	4%	6%	nt	nt	nt	nt	nt	nt	nt
COc1ccc2oc(=O)c(-c3nc4ccc(C)cc4[nH]3)cc2c1	?	8%	6%	22%	-5%	-29%	nt	nt	nt	nt	nt
Cc1nnc(N2CCC(C(=O)N3CCCCC3)CC2)c2nn(-c3ccc(Cl)cc3)c(C)c12	19µM*	-8%	2%	-10%	-2%	?	-6%	5%	-2%	-9%	?
O=C(Nc1ncc(SCCN2CCCC2)s1)[C@]1(c2ccc(S(=O)(=O)C3CC3)cc2)C[C@@H]1C1CCCCC1	nt	-19%	-5%	-12%	nt	nt	nt	nt	nt	nt	nt
COc1ccc(-c2noc(CSc3nnc(-c4ccncc4)n3-c3ccc(C)c(C)c3)n2)cc1	13µM*	-31%	7%	-17%	-5%	-24%	?	?	-2%	?	?
CN(C[C@@H]1COCCO1)S(=O)(=O)Nc1ccc2ccc3ncc(-c4cnn(C)c4)cc3c(=O)c2c1	nt	-1%	27%	15%	nt	nt	nt	nt	nt	nt	nt
Cc1ccc(CNC(=O)c2cn(C)c3ccc(S(=O)(=O)N(C)C4CCCCC4)cc3c2=O)cc1	-25%	-5%	i	-12%[11.5 µM]	-3%	1%	nt	nt	nt	nt	nt
CCN(Cc1ccccc1)C(=O)Cn1c(=O)n(-c2cccc(C)c2)c(=O)c2c1c1cc(OC)ccc1n2C	?	-17%	-2%	-12%	7%	17%	nt	nt	nt	nt	nt
CC(C)C(C)C=CC(C)C1CCC2C3=CC=C4CC(O)CCC4(C)C3CCC21C (configuration not stated)	nt	-21%	-5%	?	nt	nt	nt	nt	nt	nt	nt
COc1cc(N2CCC(C(N)=O)CC2)ccc1Nc1nc(N)c(Cl)c(Nc2ccccc2S(=O)(=O)C(C)C)n1	nt	-30%	9%	?	nt	nt	nt	nt	nt	nt	nt
CCn1ccc2c(OCC(=O)Nc3ccccc3C(F)(F)F)cccc2c1=O	19µM*	-34%	-11%	?	-6%	?	?	?	-7%	2%	?
COc1ccccc1Nc1nn2c(=O)c3ccc(C(=O)NCCC4=CCCCC4)cc3nc2s1	3µM*	-88%	13%	10µM*	?	?	?	?	?	6.9µM*	5.8µM*
C[C@@H](Oc1cc(-c2cnn(C3CCNCC3)c2)cnc1N)c1c(Cl)ccc(F)c1Cl	nt	-25%	-16%	?	nt	nt	nt	nt	nt	nt	nt
